Source: PubChem (National Center for Advancing Translational Sciences (NCATS))
Sampled rows, rich in hits. Any-hit rate of the full collection: about 21%.
Pf growth 48h: inhibits P. falciparum growth in the first generation, 48 h; P. falciparum luciferase growth in erythrocytes, 48 h; Potency, µM (titrated, usually from 28.7 µM), without a hit: at the highest dose activity change, negative = inhibition, actives largely listed as inhibitors; 5.9% of 310,000 active; AID 504832; further: potency means the concentration at half of the fitted maximal effect; on the % scale 0 is the no-effect control and ±100 the full control effect
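Here the parasites carry a stable luciferase gene and grow inside erythrocytes in Albumax-based RPMI medium with compound for one erythrocytic cycle. Activity is scored as loss of luminescent signal.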
CHX counter: affects cycloheximide protein synthesis inhibition readout, counter-screen; cell reporter, cycloheximide protein synthesis inhibition counterscreen; max response, %; 12% of 300,000 active; in the data active means max response mostly above about 13%, no sharp cut-off; inactive means mostly below about 14%; further: read at 38.3 µM for the half of the compounds with a filed dose; 0% is about no effect
Pf growth 96h: P. falciparum growth inhibition at 96 hour, primary screen for plastid delayed-death inhibitors; P. falciparum luciferase reporter growth, 96 h; Potency, µM (top dose mostly 28.7 µM), without a hit: at the highest dose activity change, negative = inhibition, usual class: inhibitors; 6.9% of 320,000 active; further: potency means the concentration at half of the fitted maximal effect; on the % scale 0 is the no-effect control and ±100 the full control effect
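Two parasite generations (96 h, 37 C, 5% CO2) of compound exposure in infected erythrocytes (0.05% parasitemia, 2% hematocrit). Luciferase-reporter P. falciparum; decreased luminescence indicates inhibited growth, aimed at apicoplast-acting delayed death.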
Shiga inhibitor: Shiga toxin inhibition | Vero cells, Shiga toxin protein synthesis inhibition reporter | inhibition, % at 38.7 µM | 9.2% of 290,000 active | AID 2315; in the data active means inhibition mostly above about 28%, no sharp cut-off; inactive means mostly below about 43%; further: 0% is about no effect
An asterisk follows results filed as active; i = inactive; u = inconclusive; x = not tested or not shown; + = active, no number; ! = a repeat was not active. Unless noted, the call rests on the fitted dose curve; in most records, active means well fitted inhibition curve with a large enough effect; inconclusive means small, poorly fitted or top-dose-only effect, or another doubt; inactive means no such curve, though single readings can be large or run the other way.

SMILES | Pf growth 48h | CHX counter | Pf growth 96h | Shiga inhibitor
O=C(c1c(F)cccc1F)N1CCN=C1SCc1ccccc1 | -9% | 0 | -2% | -17
CCCn1cc(S(=O)(=O)CC(=O)Nc2ccc(OCC)cc2)c2ccccc21 | 13µM* | -1 | 20% | -11
Cc1ccc(Cn2cnc3sc4c(c3c2=O)CCC4)c(C)c1 | u | -1 | 1.9µM* | -2
CCC1Oc2ccc(C)cc2N(CC(=O)NCCN2CCOCC2)C1=O (stereo not drawn) | 18% | -3 | -13% | -6
CCc1ccc(CN(C)C(=O)c2cc(COc3ccc(-n4cncn4)cc3)on2)cc1 | 3% | 19* | 5% | 45
COc1cc(CNc2ccc(CNc3ncn[nH]3)cc2)ccc1OCC(=O)NC(C)(C)C | u | -6 | u | -6
CC(=O)c1c(C)[nH]c(C(=O)Nc2ccc(C)c(C)c2)c1C | x | 36* | 27% | 65*
C=CCOc1cc(OC)c(OC)c(OC)c1 | 17% | -1 | -1% | -2
CN(CC(=O)N1CCCCCC1)S(=O)(=O)c1ccccc1 | 64% | 34* | u | 69*
COc1ccc(CN2CCCC(C(=O)Nc3cccc(-n4cccn4)c3)C2)c(F)c1 (stereo not drawn) | u | -1 | 46% | -12
Cc1ccc(/C=N/n2c(C)nnc2C)s1 | 0% | -2 | -15% | 15
CC(=O)Nc1ccc(NC(=O)C(C)OC(=O)/C=C/c2cccs2)cc1 (stereo not drawn) | 26% | 5 | 7% | -5
C[N+](C)(C)CC(=O)N/N=C/c1c2ccccc2cc2ccccc12 | 9.3µM* | -8 | 6.6µM* | 18
O=C(CN1C(=O)NC2(CCCCCC2)C1=O)c1ccc(Cl)s1 | u | x | 2% | x
COc1ccc(NC(=O)c2c(NC(=O)CNCc3ccco3)sc3c2CCC3)cc1 | 2.6µM* | 8 | u | 5
O=C(c1cc(-c2ccc(Cl)c(Cl)c2)on1)N1CCCCCC1 | 245% | 20* | 266% | 36*
COCc1nc2c([nH]1)c(=O)n(C)c(=O)n2CC(C)C | 31% | x | 13% | x
Cc1ccc(S(=O)(=O)N2C(=O)CCC2C(N)=O)cc1 (stereo not drawn) | 10% | -2 | u | -17
CCN(CC1CCCN(CCc2cccc(F)c2)C1)C(=O)c1cc2ccccc2o1 (stereo not drawn) | u | 9 | 80% | 11
Nc1c(N(CCC2=CCCCC2)C(=O)c2ccc([N+](=O)[O-])o2)c(=O)[nH]c(=O)n1Cc1ccccc1 | 10µM* | x | u | x
Cc1ccc(C)c(S(=O)(=O)N2CCC(c3nc4c(nnn4Cc4ccc5c(c4)OCCO5)c(=O)[nH]3)CC2)c1 | u | 2 | -72% | -11
COc1cc(C2C3=C(CC(C)(C)CC3=O)N(C)C3=C2C(=O)CC(C)(C)C3)ccc1O | 11% | -1 | 0% | -8
Fc1ccc(/C=N/Nc2nc3ccccc3[nH]2)cc1F | 0.66µM* | 36* | 0.52µM* | 118*
O=C1ON=C(c2ccccc2[N+](=O)[O-])/C1=C/c1cccc([N+](=O)[O-])c1O | 8% | x | u | x
COCCNC(=O)C(=O)NNC(=O)c1ccccc1OC | 46% | 4 | 2% | -7
SMILES | Pf growth 48h | CHX counter | Pf growth 96h | Shiga inhibitor
Cc1csc(NC(=O)c2ccc(Cl)nc2)n1 | x | 47* | 102% | 57*
C/C=C\C=C\C(=O)Nc1cccc(C2=NOC3(C2)C[C@@H](C(N)=O)N(C(=O)C(c2ccccc2)c2ccccc2)C3)c1 (stereo partly drawn) | u | -6 | u | 0
CNC(=S)N(Cc1ccco1)Cc1cc2cc(OC)ccc2[nH]c1=O | 2.6µM* | -4 | 293% | -3
N/C(=N\OC(=O)Cc1cccs1)c1ccc([N+](=O)[O-])cc1 | 34% | 31* | 65% | +
CCCC(=O)O[C@]1(C(=O)CO)CC[C@H]2[C@@H]3CCC4=CC(=O)CC[C@]4(C)[C@H]3[C@@H](O)C[C@@]21C | -8% | -1 | 1% | -4
COc1ccc(S(=O)(=O)N2CCN(CC(=O)c3ccc(O)c(O)c3)CC2)cc1 | -3% | -1 | 15µM* | -8
Cc1ccc2cc(CN(CCCO)S(=O)(=O)c3cccc4nsnc34)c(=O)[nH]c2c1 | x | 5 | 4.1µM* | -6
Cc1cc(C(=O)COC(=O)Cc2n[nH]c(=O)c3ccccc23)c(C)n1-c1ccc2c(c1)OCO2 | 6.6µM* | 2 | u | -15
Nc1c(C(=O)c2ccc(F)cc2)oc2ccccc12 | 108% | 38* | 102% | 44*
C=CCN(C(=O)c1csnn1)C(C(=O)NCc1ccc(F)cc1)c1sccc1C (stereo not drawn) | -1% | -2 | 0% | -3
CC(C)(C)NC(=O)c1cccc(NC(=O)c2cccc(O)c2)c1 | u | 17 | u | 21
COCCN(C(=O)c1cc(S(=O)(=O)N2CCCCC2)ccc1Cl)c1c(N)n(CC(C)C)c(=O)[nH]c1=O | -21% | x | 6% | x
Cc1ccc(/C=C/C(=O)Nc2nn[nH]n2)o1 | 13% | -3 | u | -8
Cc1cc(C(=O)NC(=S)Nc2cccc(NC(=O)C(C)C)c2)ccc1[N+](=O)[O-] | 22% | 36* | 98% | 10
Cc1ccc(CNC(=O)C2CCCN(S(=O)(=O)c3c(C)noc3/C=C/N(C)C)C2)cc1 (stereo not drawn) | 13µM* | -1 | u | -4
CC1(C)CC(=O)C2=C(C1)N(c1cccc(Cl)c1)C(=O)NC2(C(F)(F)F)C(F)(F)F | 9% | 0 | -6% | 0
Cc1c(Cl)cccc1NS(=O)(=O)c1ccc(-c2ccc(=O)[nH]n2)o1 | 4% | -4 | 15% | -3
CC(C)C(=O)N=c1sc2cc(F)cc(F)c2n1C | x | -1 | 13% | 9
CC(N)=Nc1ccc([N+](=O)[O-])cc1 | 8% | -2 | 16% | -6
O=C(COC(=O)/C=C/c1cccc(C(F)(F)F)c1)NC1CCCCCC1 | 3% | x | -3% | x
CCCCCc1ccc(-c2ccc(/C=C/C(N)=O)cc2)nc1 | 58% | 56* | -10% | 67*
O=C(NC1CC1)C1=C[C@@H](c2ccc3c(c2)OCO3)C[C@@H](OCCCCO)O1 | 34% | -2 | 35% | 3
C/C(=N\N1CCCCC1)c1c(O)[nH]c(=O)[nH]c1=O | 10% | 18* | u | 10
COc1cccc(N(C(=O)Cn2nnc(-c3ccc(Cl)cc3)n2)C(C(=O)NCC2CCCO2)c2ccc(C)cc2)c1 (stereo not drawn) | -17% | -3 | u | -14
O=C(/C=C/c1ccc(N2CCCCC2)c([N+](=O)[O-])c1)c1ccc(S(=O)(=O)N2CCCC2)cc1 | 12% | -2 | -24% | -5
SMILES | Pf growth 48h | CHX counter | Pf growth 96h | Shiga inhibitor
O=C(COc1cccc2cccnc12)N1CCc2ccccc21 | 2% | 18* | 0% | 63*
O=c1oc(-c2ccco2)nc2c1cnn2-c1ccccc1 | -4% | -3 | -5% | -15
O=C(NCCOc1cccnc1)C1CCC(=O)N(Cc2ccccc2F)C1 (stereo not drawn) | 12% | -2 | -9% | -8
CC(C)(C)NCC(O)c1cc(Cl)c(N)c(Cl)c1 (stereo not drawn) | 12µM* | 5 | 11µM*! | -3
Cc1cc(Cl)ccc1NC(=S)NCC(O)c1ccccc1 (stereo not drawn) | -6% | 8 | u | x
CCCCN1CCCC1C(=O)Nc1c(C)cc(C)cc1C (stereo not drawn) | -25% | x | 2.6µM* | x
